From PubChem BioAssay (NCATS) come the findings set out here.

For assay [1], the target named is Rap guanine nucleotide exchange factor 3 (Homo sapiens) (UniProt O95398). The assay can be described thus: Confirmatory qHTS for antagonist of cAMP-regulated guanine nucleotide exchange factor 3 (EPAC1) (AID 1645880).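 For activity, negative = inhibition: plate controls were DMSO only for no effect and full effect of the ATA control for full effect.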 Note: nearly all actives have a fitted effect of over 55% in size. Note: potency is the fitted concentration of half-maximal effect. Particulars: EPAC1 Rap1B-BODIPY-GDP exchange, fluorescence; activity, negative = inhibition: at 115 µM (top of the series). The procedure, abridged:
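Nucleotide exchange uses 100 nM EPAC1, 250 nM RAP1B-BODIPY-GDP and 50 uM GDP, with compounds in a concentration-titration series. After 5 min at room temperature, fluorescence (480 nm ex/540 nm em) is read every 5 min for 30 min. Data are normalized to control ATA and DMSO.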

The target of assay [2] is Rap guanine nucleotide exchange factor 4 (Homo sapiens) (UniProt Q8WZA2). The assay can be described thus: Confirmatory qHTS for agonist of cAMP-regulated guanine nucleotide exchange factor 4 (EPAC2) (AID 1645884). For activation: % is set by controls: 0 for no effect and ±100 for the full control effect.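 Note: nucleotide exchange releases bodipy-GDP from Rap1 and this lowers its fluorescence; nearly all actives have a fitted effect of over 65% in size.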 Note: potency is the fitted concentration of half-maximal effect.
Chain of Rap guanine nucleotide exchange factor 4 (Homo sapiens) (Q8WZA2 whole entry, looked up): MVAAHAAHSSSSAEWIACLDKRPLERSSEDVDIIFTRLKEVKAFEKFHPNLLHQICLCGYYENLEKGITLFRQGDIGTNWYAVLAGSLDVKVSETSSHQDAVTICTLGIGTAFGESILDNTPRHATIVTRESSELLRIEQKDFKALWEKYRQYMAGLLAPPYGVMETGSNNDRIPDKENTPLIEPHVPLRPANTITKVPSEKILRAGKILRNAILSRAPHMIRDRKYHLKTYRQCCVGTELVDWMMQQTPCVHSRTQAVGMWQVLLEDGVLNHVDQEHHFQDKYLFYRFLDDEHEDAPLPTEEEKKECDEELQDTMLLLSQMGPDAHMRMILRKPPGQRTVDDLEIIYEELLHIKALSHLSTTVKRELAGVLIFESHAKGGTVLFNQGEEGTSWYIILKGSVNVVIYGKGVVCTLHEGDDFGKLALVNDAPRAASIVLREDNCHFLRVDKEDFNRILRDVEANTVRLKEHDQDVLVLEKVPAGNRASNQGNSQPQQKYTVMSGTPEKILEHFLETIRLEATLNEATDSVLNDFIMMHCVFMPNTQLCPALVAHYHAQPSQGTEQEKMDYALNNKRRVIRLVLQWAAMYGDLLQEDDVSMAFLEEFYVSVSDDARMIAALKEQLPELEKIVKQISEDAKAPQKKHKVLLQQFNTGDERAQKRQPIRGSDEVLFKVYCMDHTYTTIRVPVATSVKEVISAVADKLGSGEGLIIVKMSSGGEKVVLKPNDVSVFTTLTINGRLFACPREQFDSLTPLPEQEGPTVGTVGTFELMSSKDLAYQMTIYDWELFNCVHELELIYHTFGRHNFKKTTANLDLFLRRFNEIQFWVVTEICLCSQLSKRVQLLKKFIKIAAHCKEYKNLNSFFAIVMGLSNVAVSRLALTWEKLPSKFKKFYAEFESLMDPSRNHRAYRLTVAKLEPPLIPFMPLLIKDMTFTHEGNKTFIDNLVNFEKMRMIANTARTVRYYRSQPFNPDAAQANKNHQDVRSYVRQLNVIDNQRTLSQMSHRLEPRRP
The target is the same in assay [3]. The assay can be described thus: Confirmatory qHTS for antagonist of cAMP-regulated guanine nucleotide exchange factor 4 (EPAC2) (AID 1645885; note: nearly all actives have a fitted effect of over 25% in size; note: potency is the fitted concentration of half-maximal effect; for activity change, negative = inhibition: % is set by controls: 0 for no effect and ±100 for the full control effect). (In general: qHTS replaces the single test concentration by a dilution series.)
Assay [4] addresses Rap guanine nucleotide exchange factor 3 (Homo sapiens) (UniProt O95398). The assay can be described thus: Counterscreen qHTS for antagonist of cAMP-regulated guanine nucleotide exchange factor 3 (EPAC1) (AID 1645888).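 Note: fluorescence loss as bound BODIPY-GDP is released from Rap1B; % of control where 0% means no effect.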 An outline of the steps:
(§1)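 Rap1B–BODIPY-GDP (250 nM) with 50 uM GDP; compounds pin-transferred to 9.74 nM–152 uM final (activator) or from 7.32 nM upwards (inhibitor). Fluorescence Ex/Em 480/540 nm read at 5 and 30 min, then after adding cAMP or buffer, at room temperature.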

The target is the same in assay [5]. The assay can be described thus: Counterscreen qHTS for agonist of cAMP-regulated guanine nucleotide exchange factor 3 (EPAC1) (AID 1645889). For activation: % of control where 0% means no effect. Note: nearly all actives have a fitted effect of over 40% in size. Note: potency is the fitted concentration of half-maximal effect. An outline of the steps: as §1

Inconclusive results are not listed. Values without a mark were called inactive. Activity calls are given as the source filed them. Calls come from the whole dose curve; as a rule, active = well fitted curve in the direction sought with a large enough effect; inconclusive = small, poorly fitted or top-dose-only effect, or another doubt; inactive = no such curve, though single readings can be large; an effect the other way counts as inactive or inconclusive.

Chain of Rap guanine nucleotide exchange factor 3 (Homo sapiens) (O95398 whole entry, looked up): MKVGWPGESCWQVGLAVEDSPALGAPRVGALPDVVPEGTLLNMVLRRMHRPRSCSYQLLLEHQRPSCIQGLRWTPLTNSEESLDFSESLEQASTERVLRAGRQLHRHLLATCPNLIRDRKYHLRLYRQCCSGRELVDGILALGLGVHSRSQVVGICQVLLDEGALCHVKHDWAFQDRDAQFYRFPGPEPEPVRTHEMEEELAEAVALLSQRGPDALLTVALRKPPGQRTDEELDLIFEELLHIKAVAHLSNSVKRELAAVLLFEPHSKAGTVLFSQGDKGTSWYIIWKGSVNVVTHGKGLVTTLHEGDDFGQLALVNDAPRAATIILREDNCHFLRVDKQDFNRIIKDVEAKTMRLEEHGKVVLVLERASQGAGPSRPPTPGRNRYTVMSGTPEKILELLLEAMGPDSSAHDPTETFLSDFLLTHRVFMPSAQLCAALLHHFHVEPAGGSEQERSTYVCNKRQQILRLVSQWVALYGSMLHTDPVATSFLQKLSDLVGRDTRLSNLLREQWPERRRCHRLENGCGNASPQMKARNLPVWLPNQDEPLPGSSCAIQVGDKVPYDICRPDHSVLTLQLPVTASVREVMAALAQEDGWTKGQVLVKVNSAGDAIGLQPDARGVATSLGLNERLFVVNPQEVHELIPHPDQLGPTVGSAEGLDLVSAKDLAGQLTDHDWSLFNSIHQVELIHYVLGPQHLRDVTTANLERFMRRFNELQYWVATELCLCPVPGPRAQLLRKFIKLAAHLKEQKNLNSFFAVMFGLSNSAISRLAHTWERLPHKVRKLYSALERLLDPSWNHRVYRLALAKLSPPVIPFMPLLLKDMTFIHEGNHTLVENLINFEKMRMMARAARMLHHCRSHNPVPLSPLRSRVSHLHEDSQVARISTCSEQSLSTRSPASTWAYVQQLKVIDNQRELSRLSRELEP

Turning to `CCN(CC)c1ccc2cc(C(N)=O)c(=N)oc2c1`, the Potency result in assay [1] and in assay [3] was “inactive” in each case. Also, the activation in assay [2] was 2.03% [at 17.1 µM, percent relative to cAMP agonist control]. For the same compound, the activity change, negative = inhibition in assay [4] is -1.22% [at 30.8 µM].
`COC(=O)c1c(C)c2c(C)cc3ccccn3c-2c1C(=O)OC`: the Potency result in assay [1] and in assay [3] was “inactive” throughout. The activation in assay [2] is 10.6% [at 17.1 µM, percent relative to cAMP agonist control]. In addition, the activity change, negative = inhibition in assay [4] is 9.53% [at 30.8 µM].
As to `O=C(O)c1ccccc1NS(=O)(=O)c1ccc(NN=Cc2cccc(Cl)c2)c([N+](=O)[O-])c1`, in assay [1], the Potency is 75.7 µM (active). Also, the Potency result in assay [2], in assay [3] and in assay [4] was “inactive” throughout.
In the case of `Cc1ccc(Nc2cc(C)nc3c(C)ccc([N+](=O)[O-])c23)cc1`, the Potency entry in assay [1] and in assay [3] was “inactive” in each case. In addition, the activation in assay [2] is 6.25% [at 17.1 µM, percent relative to cAMP agonist control]. Further, in assay [4], the activity change, negative = inhibition is 4.53% [at 30.8 µM].
As for `COc1ccc(OC)c(/C=C/c2nc3ccccc3[nH]c2=O)c1`, the Potency result in assay [1] and in assay [4] was “inactive” in each case. Also, the figures for the Potency in assay [2] and in assay [3] were 100 µM (active) and 75.7 µM (active), respectively.
As to `Nc1ccccc1Oc1ccc2ccccc2c1`, the Potency result in assay [1], in assay [2], in assay [3] and in assay [4] was “inactive” throughout.
As for `O=C(/C=C/c1ccc(N2CCOCC2)cc1)c1ccccc1`, the Potency result in assay [1], in assay [2], in assay [3] and in assay [4] was “inactive” throughout.
Regarding `CCOc1ccc(NC(=O)/C(C#N)=C/c2ccc(N3CCCC3)c(C)c2)cc1`, the Potency result in assay [1] and in assay [3] was “inactive” throughout. In addition, the activation in assay [2] is 3.1% [at 17.1 µM, percent relative to cAMP agonist control]. The activity change, negative = inhibition in assay [4] was 15.4% [at 30.8 µM].
As for `CN(C)c1ccc(/C=C2\SC(=S)N(Nc3ncc(C(F)(F)F)cc3Cl)C2=O)cc1`, the Potency entry in assay [1] and in assay [4] was “inactive” in each case. Moreover, the Potency in assay [2] is 112 µM (active); in assay [3] it was 16.9 µM (active); in assay [5], 17.8 µM (active).
As for `O=C(Cn1c(=O)n(-c2ccccc2)c(=O)c2c3c(sc21)CCC3)c1ccc(Br)cc1`, the Potency result in assay [1], in assay [2], in assay [3], in assay [4] and in assay [5] was “inactive” throughout.
Consider `Cc1ccc(NC(=O)c2sc3nc(-c4cc5ccccc5oc4=O)[nH]c(=O)c3c2C)c(C)c1`, for which the Potency result in assay [1], in assay [2], in assay [3] and in assay [4] was “inactive” in each case.
For the compound `Cc1cccn2c(=O)c(/C=C(\C#N)c3nc4ccccc4n3C)c(Oc3ccc(Br)cc3)nc12`, the Potency result in assay [1], in assay [2], in assay [3] and in assay [4] was “inactive” throughout. Besides, the Potency in assay [5] was 39.8 µM (active).
Regarding `O=c1oc2ccc(Cl)cc2nc1/C=C(\O)c1cccs1`, the Potency result in assay [1] and in assay [3] was “inactive” each time. For the same compound, the activation in assay [2] is 14.5% [at 17.1 µM, percent relative to cAMP agonist control]; in assay [5], 11.4% [at 30.8 µM]. In assay [4], the activity change, negative = inhibition is 7.64% [at 30.8 µM].
On to `CC(=O)NC(c1cccc(F)c1)c1nc(-c2ccccc2)cs1` (stereo unspecified), for which the Potency result in assay [1] and in assay [3] was “inactive” each time. Further, the activation in assay [2] is 10% [at 17.1 µM, percent relative to cAMP agonist control]; in assay [5] it was 45.7% [at 30.8 µM]. Also, the activity change, negative = inhibition in assay [4] is -20.8% [at 30.8 µM].
Take `COC(=O)c1cc(NC(=O)c2ccccc2)c(=O)oc1C/C=N\OCc1ccc(Cl)cc1Cl`: the Potency entry in assay [1] and in assay [3] was “inactive” in each case. For the same compound, the activation in assay [2] is -1.43% [at 17.1 µM, percent relative to cAMP agonist control]; in assay [5] it was 26% [at 30.8 µM]. Further, in assay [4], the activity change, negative = inhibition was -10.8% [at 30.8 µM].
For `CC(=O)Nc1sc2c(c1-c1nc3ccccc3s1)CN(C(C)C)CC2`, the Potency entry in assay [1] and in assay [3] was “inactive” each time. In assay [2], the activation is 18.6% [at 17.1 µM, percent relative to cAMP agonist control]. In addition, in assay [4], the activity change, negative = inhibition is 28.4% [at 30.8 µM]. In addition, the Potency in assay [5] is 10 µM (active).
In the case of `CCOC(=O)C1=C(C)N=c2s/c(=C/c3ccc(OCC(=O)O)c(OC)c3)c(=O)n2C1c1ccc(Cl)cc1` (stereo unspecified), the Potency entry in assay [1], in assay [2], in assay [3], in assay [4] and in assay [5] was “inactive” in each case.
Regarding `CC(C)(C)CNC(=O)c1cccc2c1C(=O)c1ccc(-c3cc4ccccc4o3)cc1S2(=O)=O`, the Potency result in assay [1], in assay [3], in assay [4] and in assay [5] was “inactive” in each case. In addition, the Potency in assay [2] was 79.4 µM (active).
On to `Cc1ccccc1-n1c(O)c(/C=C/C=Nc2ccccc2)c(=O)[nH]c1=O`, for which the Potency result in assay [1], in assay [3] and in assay [4] was “inactive” in each case. Moreover, the Potency was 112 µM (active) in assay [2] and 39.8 µM (active) in assay [5].
With `O=C(Cn1ccc(=O)[nH]c1=O)c1ccc([N+](=O)[O-])o1`, the Potency entry in assay [1] and in assay [3] was “inactive” throughout. For the same compound, the activation was 15.2% [at 17.1 µM, percent relative to cAMP agonist control] in assay [2] and 18.6% [at 30.8 µM] in assay [5]. For the same compound, in assay [4], the activity change, negative = inhibition is -11.8% [at 30.8 µM].
As for `COc1ccc2oc(C)c(C(=O)c3ccccc3)c2c1`, the Potency entry in assay [1] and in assay [3] was “inactive” throughout. In addition, the activation in assay [2] is 5.91% [at 17.1 µM, percent relative to cAMP agonist control]; in assay [5], 7.36% [at 30.8 µM]. For the same compound, in assay [4], the activity change, negative = inhibition was 1.7% [at 30.8 µM].
With `Cc1ccc(N2C(=O)c3cccc4c(N)ccc(c34)C2=O)c2cccnc12`, the Potency entry in assay [1], in assay [3] and in assay [4] was “inactive” each time. Also, the Potency was 112 µM (active) in assay [2] and 10 µM (active) in assay [5].
In the case of `Cc1[nH]c2ccccc2c1C(c1ccccc1)c1ccc(Cl)s1` (stereo unspecified), the Potency entry in assay [1], in assay [2], in assay [3], in assay [4] and in assay [5] was “inactive” in each case.
